The text below walks through data of publication PMC5540273 (PLoS ONE, 2017).

The subject of one assay is T1, NDR1.
T1 construct: gene STK38
Conditions: n = 1.

The next assay deals with NDR2. Conditions: concentration: 1 μM, replicates: in singlicate; n = 1.
The next assay relates to NEK10. Conditions: n = 1.
In a further assay the test system is NEK11. The conditions noted are these: concentration: 1 μM, replicates: in singlicate; n = 1.
In a further assay the test system is NEK1. The conditions noted are these: concentration: 1 μM, replicates: in singlicate; n = 1.
For another assay, the system named is NEK2. Conditions: n = 1.
In another assay the test system is NEK3. Conditions: n = 1.
The next assay has as its system NEK4. The conditions noted are these: n = 1.
In a further assay the test system is NEK5. The conditions noted are these: n = 1.
A further assay deals with NEK6. Conditions: concentration: 1 μM, replicates: in singlicate; n = 1.
The subject of another assay is NEK7. The conditions noted are these: n = 1.
For the next assay, the system named is NEK9. Conditions: n = 1.
A further assay relates to T2, NIK.
T2 construct: gene MAP3K14
The conditions noted are these: n = 1.

The subject of another assay is T3, NIM1.
T3 construct: gene MGC42105
The conditions noted are these: n = 1.

In a further assay the test system is NLK. Conditions: n = 1.
The subject of the next assay is T4, OSR1.
T4 construct: gene OXSR1
Conditions: n = 1.

In the next assay the test system is PAK1. The conditions noted are these: n = 1.
Another assay has as its system PAK2. Conditions: n = 1.
A further assay has as its system PAK3. Conditions: n = 1.
The subject of a further assay is PAK4. The conditions noted are these: concentration: 1 μM, replicates: in singlicate; n = 1.
Setting [1] is: concentration: 1 μM, replicates: in singlicate.
[2] abbreviates: concentration: 1 μM,replicates: in singlicate, 1 µM.

“And” between values parts separate entries of the source, which are not always exact repeats. Equal entries are not always repeated. Where two headings read alike, the source gives them in different places.
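Further: KINOMEscan kinase panel screen.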

Take `O=C(Nc1n[nH]c2nc(-c3nccs3)c(Br)cc12)C1CC1` [SB-742251]: the “%Inh” value is listed as 0% with NDR1 (setting [1]); 0% with NDR2; 0% with NEK10 (setting [1]); 48% in the assay with NEK11; 0% in the assay on NEK1; 0% with NEK2 (setting [1]). The “%Inh” value in the assay on NEK3 (setting [1]) was 8%; with NEK4 (setting [1]), 21%; in the assay on NEK5 (setting [1]) it was 10%; in the assay with NEK6, 0%; in the assay with NEK7 (setting [1]), 0%; in the assay on NEK9 (setting [1]) it was 0%. Besides, the “%Inh” value in the assay with NIK (setting [1]) is 44%; with NIM1 (setting [1]), 0%; with NLK (setting [1]) it was 0%; in the assay with OSR1 (setting [1]) it was 7%; with PAK1 (setting [1]) it was 2%; in the assay on PAK2 (setting [1]) it was 16%. The “%Inh” value was found to be 20% in the assay on PAK3 (setting [1]) and 0% with PAK4.

Regarding `Cc1cccc(-c2nc(C)cc(Nc3ccncc3)n2)n1` [GSK257997], the “%Inh” value in the assay on NDR1 (setting [1]) was determined as 7%; in the assay on NDR2 it was 0%; in the assay with NEK10 (setting [1]), 27%; with NEK11, 0%; with NEK1, 0%; with NEK2 (setting [1]), 0%. Further, the “%Inh” value in the assay with NEK3 (setting [1]) turned out to be 0%; in the assay with NEK4 (setting [1]), 0%; in the assay on NEK5 (setting [1]), 20%; with NEK6 it was 0%; in the assay on NEK7 (setting [1]), 0%; in the assay with NEK9 (setting [1]) it was 46%. Also, the “%Inh” value in the assay with NIK (setting [1]) stood at 10%; with NIM1 (setting [1]), 6%; in the assay on NLK (setting [1]), 30%; in the assay on OSR1 (setting [1]), 10%; with PAK1 (setting [1]), 44%; in the assay on PAK2 (setting [1]), 41%. Besides, the “%Inh” value in the assay on PAK3 (setting [1]) is 32%; in the assay with PAK4 it was 23%.

In the case of `CC1=C(C(=O)Nc2cc3cn[nH]c3cc2F)C(c2ccc(C(F)(F)F)cc2)CC(=O)N1` (centres unmarked) [GSK429286], the “%Inh” value in the assay with NDR1 (setting [1]) is reported as 23%; in the assay with NDR2 it was 0%; in the assay with NEK10 (setting [1]), 7%; in the assay with NEK11, 0%; in the assay on NEK1, 0%; in the assay with NEK2 (setting [1]), 0%. Moreover, the “%Inh” value is given as 6% with NEK3 (setting [1]); 24% with NEK4 (setting [1]); 0% in the assay with NEK5 (setting [1]); 0% in the assay with NEK6; 0% in the assay on NEK7 (setting [1]); 0% in the assay with NEK9 (setting [1]). In addition, the “%Inh” value in the assay with NIK (setting [1]) was determined as 27%; in the assay with NIM1 (setting [1]), 12%; with NLK (setting [1]), 13%; in the assay with OSR1 (setting [1]), 18%; in the assay on PAK1 (setting [1]) it was 0%; in the assay with PAK2 (setting [1]) it was 4%. The “%Inh” value turned out to be 45% in the assay with PAK3 (setting [1]) and 0% in the assay on PAK4.

Turning to `Cc1c(Cn2ccn3c(=O)cc(N4CCOCC4)nc23)cccc1C(F)(F)F` [GSK2289044], the “%Inh” value in the assay on NDR1 (setting [1]) came out at 31%; in the assay on NDR2 it was 0%; in the assay on NEK10 (setting [1]), 0%; with NEK11 it was 0%; with NEK1 it was 0%; in the assay on NEK2 (setting [1]) it was 8%. For the same molecule, the “%Inh” value with NEK3 (setting [1]) turned out to be 0%; in the assay with NEK4 (setting [1]) it was 0%; in the assay on NEK5 (setting [1]) it was 2%; in the assay on NEK6, 0%; with NEK7 (setting [1]), 4%; in the assay on NEK9 (setting [1]), 20%. Further, the “%Inh” value was determined as 0% with NIK (setting [1]); 7% with NIM1 (setting [1]); 27% in the assay with NLK (setting [1]); 8% in the assay with OSR1 (setting [1]); 16% in the assay on PAK1 (setting [1]); 8% in the assay with PAK2 (setting [1]). The “%Inh” value amounted to 13% in the assay with PAK3 (setting [1]) and 0% with PAK4.

With `CSc1nn2c(=O)cc(N3CCOCC3)nc2n1Cc1cccc(C(F)(F)F)c1C` [GSK2363608], the “%Inh” value in the assay on NDR1 (setting [2]) is 17% and 8%; in the assay on NDR2 it was 0%; in the assay on NEK10 (setting [2]) it was 8% and 28%; in the assay on NEK11, 0%; in the assay with NEK1, 0%; in the assay with NEK2 (setting [2]) it was 100% and 1%. For the same molecule, the “%Inh” value in the assay on NEK3 (setting [2]) is 14% and 3%; in the assay with NEK4 (setting [2]) it was 0% and 16%; in the assay with NEK5 (setting [2]), 23% and 0%; in the assay on NEK6, 0%; in the assay with NEK7 (setting [2]) it was 3% and 0%; in the assay on NEK9 (setting [2]), 22% and 2%. In addition, the “%Inh” value in the assay with NIK (setting [2]) is 0% and 6%; in the assay with NIM1 (setting [2]) it was 2% and 12%; with NLK (setting [2]), 2% and 37%; in the assay on OSR1 (setting [2]) it was 15% and 7%; with PAK1 (setting [2]) it was 0% and 38%; in the assay on PAK2 (setting [2]), 0% and 37%. For the same molecule, the “%Inh” value in the assay on PAK3 (setting [2]) was 8% and 0%; in the assay with PAK4, 0%.

For `COc1cccc(NC(=O)NC2CCN(c3ccnc(Nc4ccc(F)cc4)n3)C2)c1` (centres unmarked) [GSK1379721], the “%Inh” value with NDR1 (setting [1]) came out at 9%; in the assay on NDR2 it was 27%; with NEK10 (setting [1]) it was 0%; in the assay on NEK11, 2%; with NEK1 it was 0%; in the assay with NEK2 (setting [1]), 1%. Besides, the “%Inh” value in the assay with NEK3 (setting [1]) came to 6%; in the assay on NEK4 (setting [1]), 0%; with NEK5 (setting [1]), 29%; with NEK6, 0%; in the assay on NEK7 (setting [1]), 16%; in the assay with NEK9 (setting [1]), 35%. In addition, the “%Inh” value is 2% in the assay with NIK (setting [1]); 14% in the assay with NIM1 (setting [1]); 0% in the assay with NLK (setting [1]); 4% in the assay with OSR1 (setting [1]); 0% with PAK1 (setting [1]); 0% with PAK2 (setting [1]). Also, the “%Inh” value with PAK3 (setting [1]) and in the assay on PAK4 was 0% in each case.

Regarding `COc1ccc(Nc2nccc(-c3cccc(NC(=O)c4cc5cc(F)ccc5[nH]4)c3)n2)cc1` [GSK1229782], the “%Inh” value worked out at 0% in the assay on NDR1 (setting [1]); 34% in the assay on NDR2; 40% with NEK10 (setting [1]); 16% in the assay on NEK11; 12% with NEK1; 3% in the assay on NEK2 (setting [1]). Also, the “%Inh” value in the assay on NEK3 (setting [1]) was 12%; in the assay on NEK4 (setting [1]) it was 9%; with NEK5 (setting [1]) it was 29%; in the assay on NEK6 it was 1%; in the assay on NEK7 (setting [1]), 0%; with NEK9 (setting [1]), 21%. Moreover, the “%Inh” value in the assay on NIK (setting [1]) was found to be 50%; in the assay on NIM1 (setting [1]), 13%; in the assay with NLK (setting [1]) it was 9%; in the assay on OSR1 (setting [1]), 18%; with PAK1 (setting [1]), 36%; with PAK2 (setting [1]), 35%. For the same molecule, the “%Inh” value amounted to 13% in the assay on PAK3 (setting [1]) and 22% with PAK4.

Regarding `COc1ccc(Nc2nccc(NCCNC(=O)Nc3ccccc3F)n2)cc1` [GSK1379901], the “%Inh” value came to 26% in the assay with NDR1 (setting [1]); 0% with NDR2; 13% with NEK10 (setting [1]); 0% in the assay with NEK11; 0% with NEK1; 0% with NEK2 (setting [1]). Besides, the “%Inh” value in the assay with NEK3 (setting [1]) stood at 19%; in the assay with NEK4 (setting [1]), 0%; in the assay with NEK5 (setting [1]), 3%; in the assay with NEK6, 0%; in the assay on NEK7 (setting [1]), 0%; in the assay on NEK9 (setting [1]) it was 0%. Also, the “%Inh” value with NIK (setting [1]) is 9%; in the assay with NIM1 (setting [1]) it was 9%; with NLK (setting [1]), 7%; in the assay with OSR1 (setting [1]), 8%; in the assay with PAK1 (setting [1]), 0%; in the assay with PAK2 (setting [1]), 0%. Moreover, the “%Inh” value with PAK3 (setting [1]) and in the assay with PAK4 was 0% in each case.

On to `Fc1cc(Cl)ccc1Nc1ccnc2cc(-c3ccc(CN4CCCCC4)o3)ccc12` [GW560116], for which the “%Inh” value in the assay on NDR1 (setting [1]) is listed as 9%; in the assay on NDR2, 18%; in the assay on NEK10 (setting [1]) it was 5%; in the assay with NEK11, 4%; in the assay on NEK1, 0%; in the assay on NEK2 (setting [1]), 0%. In addition, the “%Inh” value is recorded as 0% in the assay on NEK3 (setting [1]); 0% in the assay on NEK4 (setting [1]); 4% with NEK5 (setting [1]); 0% in the assay on NEK6; 0% with NEK7 (setting [1]); 0% in the assay with NEK9 (setting [1]). The “%Inh” value in the assay on NIK (setting [1]) amounted to 10%; in the assay with NIM1 (setting [1]) it was 0%; in the assay with NLK (setting [1]) it was 16%; in the assay with OSR1 (setting [1]), 0%; with PAK1 (setting [1]) it was 2%; with PAK2 (setting [1]) it was 5%. The “%Inh” value in the assay with PAK3 (setting [1]) and with PAK4 was 0% in each case.

As for `COc1ccc2nc(-c3cccc(C)n3)nc(Nc3ccncc3)c2c1` [GSK204919], the “%Inh” value in the assay with NDR1 (setting [1]) came to 0%; with NDR2, 0%; in the assay with NEK10 (setting [1]), 3%; with NEK11, 7%; in the assay on NEK1, 0%; in the assay on NEK2 (setting [1]), 0%. For the same molecule, the “%Inh” value is reported as 0% in the assay on NEK3 (setting [1]); 11% with NEK4 (setting [1]); 17% in the assay on NEK5 (setting [1]); 0% in the assay with NEK6; 0% with NEK7 (setting [1]); 0% with NEK9 (setting [1]). The “%Inh” value in the assay on NIK (setting [1]) is recorded as 0%; in the assay on NIM1 (setting [1]), 0%; in the assay on NLK (setting [1]), 52%; in the assay on OSR1 (setting [1]) it was 10%; in the assay on PAK1 (setting [1]), 8%; with PAK2 (setting [1]), 14%. Moreover, the “%Inh” value turned out to be 7% in the assay with PAK3 (setting [1]) and 0% with PAK4.
